# Screens (PubChem)
# Hits are enriched below; roughly 28% of the tested compounds scored in any of these assays.
# CYP2C9 act = increases human cytochrome P450 2C9 activity. AID 1024. activation factor at 5 µM. recombinant CYP2C9, luciferin-H conversion, luminescence; active compounds read high; factor 1 = untreated enzyme, 0 = blocked. P11712. 96,000 compounds, 1.4% hits;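 active = activation factor of 2 or more for CYP2C9 at a 5 µM dose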;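 note: 0 = sulfaphenazole-blocked wells and 1 = vehicle-only wells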
# Target sequence (P11712 whole entry, looked up): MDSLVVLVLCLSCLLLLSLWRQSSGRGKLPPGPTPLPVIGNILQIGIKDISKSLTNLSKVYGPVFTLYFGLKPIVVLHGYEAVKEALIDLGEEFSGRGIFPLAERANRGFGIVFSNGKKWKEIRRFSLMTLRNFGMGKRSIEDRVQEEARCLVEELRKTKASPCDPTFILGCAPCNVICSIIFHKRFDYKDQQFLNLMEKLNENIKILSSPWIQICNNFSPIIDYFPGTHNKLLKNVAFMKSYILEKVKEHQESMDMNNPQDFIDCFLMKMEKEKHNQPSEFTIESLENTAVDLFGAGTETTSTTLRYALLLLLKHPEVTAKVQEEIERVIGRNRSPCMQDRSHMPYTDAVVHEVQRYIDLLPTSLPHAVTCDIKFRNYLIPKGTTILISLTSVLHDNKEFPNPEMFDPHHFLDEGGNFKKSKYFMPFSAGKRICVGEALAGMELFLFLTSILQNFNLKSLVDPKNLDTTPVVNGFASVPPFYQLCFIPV
# CYP2C19 activ = increases human CYP2C19 enzyme activity. recombinant CYP2C19, luciferin-H EGE luminescence; active compounds read high; 0 = fully inhibited enzyme, 1 = untreated enzyme. P33261. activation factor at 5 µM. 96,000 tested, under 10 active;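 active = activation factor of at least 2 at 5 µM in the primary screen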;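 note: 0 = wells with 2.5 mM tranylcypromine and 1 = vehicle-only wells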
# Mac1 fbg inh = inhibitors of human CD11b/CD18 binding to fibrinogen. P05107+P11215. K562 CD11b/CD18 adhesion to fibrinogen, ATPlite luminescence; Mn2+ added to activate the integrin. inhibition, % at 10 µM. 93,000 compounds, 0.54% hits;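 active = primary inhibition of 50% or more at 10 µM, then 40% or more on retest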
# CYP2C9 inh = inhibitors of human CYP2C9; P11712; CYP2C9 Supersomes, luciferin-H conversion, luminescence; inhibition, % at 5 µM; 96,000 compounds, 20% hits; AID 777;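 active = blocking of liver enzyme CYP2C9 beyond about 50% at 5 µM, limit read from the data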
# CYP2C19 inhib = blocks human cytochrome P450 2C19. P33261. CYP2C19 Supersomes, luciferin-H EGE luminescence, 30 min. inhibition, % at 5 µM. 96,000 compounds, 21% hits;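 active = CYP2C19 inhibition above a set limit at 5 µM in the primary screen, cut at about 50% in these data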;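 note: plate controls were negative control wells for no effect and 2.5 mM tranylcypromine positive control for full effect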
# CD11b adhes enh = increases human CD11b/CD18 adhesion to fibrinogen; AID 1499; activation, % at 10 µM; K562 CD11b/CD18 adhesion to fibrinogen, ATPlite luminescence; 93,000 compounds, 0.07% hits; P05107+P11215;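 active = 10 µM primary screen giving 50% or more activity, confirmed by 40% or more on retest at that dose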
# * hit, by the source's call; . = no result given.
SMILES,CYP2C9 act,CYP2C19 activ,Mac1 fbg inh,CYP2C9 inh,CYP2C19 inhib,CD11b adhes enh
CCc1ccc(N2CC(C(=O)Nc3ccc(C)c(S(=O)(=O)N4CCOCC4)c3)CC2=O)cc1 (stereo unspecified),0,0.1,10.5,99.9*,89.8*,3.3
C=C(C)CSc1nnc([C@@H]2CCCN2C(=O)OC(C)(C)C)o1,1,0.5,-19.2,-1.3,46.9,-1.8
Cn1cccc1C(=O)C(=O)Nc1ccc(Cl)cc1,1.1,0.7,.,-5.8,32.4,.
CCOC(=O)c1[nH]c(C)c(C(=O)OCC)c1C,0.2,0.2,4.6,75.2*,84.1*,3.9
O=C(Nc1cc(Cl)cc(Cl)c1)C(NCC1CCCO1)c1ccccc1 (stereo unspecified),.,.,-12.6,.,.,3.7
CCOCCCNC(=S)NNC(=O)CCn1nc(C)c(Br)c1C,1.1,0.7,-4.7,-6.2,34.5,-2.0
O=C(CCc1ccccc1)c1ccc2c(c1)OCCCO2,0.8,1,15.1,16.5,-1.5,-2.9
CCc1cccc(NC(=O)Cn2cccc2)c1,2*,0.7,1.7,-97.5,29.8,-6.9
O=C(O)CCCNCc1ccccc1F,1.1,1.1,-19.1,-7.3,-6.9,-4.5
COc1ccc(S(=O)(=O)CCC(=O)O)cc1,1.1,1,-14.4,-12.1,-0.4,2.0
Fc1ccc(CSc2nncn2NCc2ccc3c(c2)OCO3)cc1,0.2,0.1,2.4,82.7*,92.9*,0.1
CCn1cc(NC(=O)Nc2ccccc2C(=O)OC)c(C(N)=O)n1,1,1.1,-26.4,-1.6,-8.6,13.1
N#Cc1c(NC(=O)CCn2cnc3ccccc3c2=O)oc(-c2ccccc2)c1-c1ccccc1,0,0.2,10.2,96.1*,81.3*,6.2
CCc1cc2c(SCC(=O)c3cccs3)ncnc2s1,0.9,1.1,-18.5,9.9,-9.4,-2.1
OC1(c2ccc3ccccc3c2)CCN(Cc2ccccc2)C1 (stereo unspecified),0.8,0.2,9.7,19.2,79.9*,-2.8
Cn1ncc2c1ncn1nc(CCc3ccccc3)nc21,1,0.6,-2.2,0.8,35.8,6.7
O=C(Nc1cccc2ncccc12)c1ccc(-c2ccc(Br)cc2)o1,0.9,0.9,6.6,7.4,12.6,3.2
CCCn1c(SCC(=O)N2c3ccccc3CCc3ccccc32)nc2c1c(=O)n(C)c(=O)n2C,1,0.8,6.1,-0.3,20.5,-2.7
CCN1CCN(Cc2ccc(NC(=O)Nc3ccccc3OC)cc2)CC1,0.9,1.1,1.7,6.3,-5.6,2.0
Cc1ccc(C(=O)NC(=S)Nc2ccc(S(=O)(=O)N(C)c3ccccc3)cc2)cc1,0.9,1,30.0,5.2,4.9,2.5
c1ccc(-c2nn3c(Cn4nnc5ccccc54)nnc3s2)nc1,0.6,0.2,-33.8,38.7,78.5*,29.6
COc1c2occc2c(OC)c2c(=O)cc(C(F)(F)F)oc12,0.8,0.5,-25.1,18.9,48.3,-1.8
CCN(CC)C(=O)CSc1ncnc2sc(-c3ccccc3)cc12,0.1,0,35.8,92.9*,96.6*,-1.7
Cc1nn(C)cc1/C=N/NC(=S)Nc1ccccc1,0.6,0.8,-1.6,36.7,21.0,-0.2
CC(Cc1cccs1)NC(=O)Nc1cccc(Cl)c1 (stereo unspecified),0.5,0.3,23.3,47.2,65.6*,-5.9
SMILES,CYP2C9 act,CYP2C19 activ,Mac1 fbg inh,CYP2C9 inh,CYP2C19 inhib,CD11b adhes enh
CN(C)c1nc(Nc2ccccc2)nc(N(C)C)n1,1,0.6,-1.1,-3.5,35.8,0.3
CCN(CC)S(=O)(=O)c1ccc2oc(SCC(=O)NCc3ccccc3)nc2c1,0.1,0,-37.2,90.3*,97.2*,-0.8
O=C(c1ccccc1)c1cc(-c2ccccc2)on1,1.1,0.5,-3.2,-12.9,51.2*,-3.6
COc1ccc(N2C(=O)NC3CC2(C)Oc2ccc(Br)cc23)cc1OC (stereo unspecified),0.3,0.5,-24.7,74.1*,49.7,5.9
O=C(CSc1nc(Nc2ccccc2)nc(N2CCOCC2)n1)Nc1ccc([N+](=O)[O-])cc1,0.2,0.5,7.0,77.2*,52.9*,0.6
COc1ccc(C(C(=O)NC(C)(C)C)N(C(=O)CNC(=O)c2cccs2)c2ccc(C)cc2)cc1OC (stereo unspecified),0.8,0.8,.,19.0,17.9,.
O=C(CN1CCOCC1)OCCCC1CCCCC1,0.9,0.3,.,8.3,72.7*,.
c1ccc(-c2csc3ncnc(NCCN4CCOCC4)c23)cc1,0.9,0.8,32.9,10.8,20.5,-2.9
O=C(NCc1ccccc1F)C1CCCN1C(=O)NCc1ccccc1 (stereo unspecified),1,0.8,8.2,2.3,19.5,-2.7
Cc1ccc(NC(=O)C(C)c2ccc(-c3ccccc3)c(F)c2)cc1 (stereo unspecified),0,0.5,95.6,95.8*,47.9,-8.5
O=C(CCn1c(=O)c2ccccc2n(Cc2cccnc2)c1=O)NCc1ccc2c(c1)OCO2,0.3,0.2,-7.8,69.4*,77.0*,-2.1
CCN1C(=O)C2(Nc3ccccc3-c3nc4ccccc4n32)c2cc(OC)ccc21 (stereo unspecified),0.3,0.7,13.8,68.9*,33.5,-0.4
COC(=O)c1ccc(C(=O)OC)c(NC(=O)COC(=O)C2CC2C)c1 (stereo unspecified),0.2,0.2,6.6,79.7*,77.7*,-2.3
Cn1c(SCC(=O)N2CCCc3ccccc32)nnc1-c1ccco1,1,1.1,-9.7,-4.6,-6.5,-8.5
CCC(=O)Nc1ccc2c(c1)C(=O)N(C1CCCCC1)C2=O,0.5,1,-2.8,53.4*,-2.1,6.0
CN1CCN(C(=O)CN(Cc2ccc(Cl)cc2)S(C)(=O)=O)CC1,1,0.3,.,0.3,69.3*,.
CCOC(=O)CN1C(c2ccc(O)cc2)Nc2ccc(Br)cc2C1c1ccccc1 (stereo unspecified),.,.,77.5,.,.,-4.3
Cc1ccc2cc3c(NC(=O)c4cccnc4)nn(C)c3nc2c1,0.9,0.9,-27.4,11.4,12.2,-4.9
O=C(CSCc1ccccc1)Nc1nccs1,0.6,0.5,10.5,43.6,50.2*,-0.3
Cn1c(CNc2ccccc2O)nc2ccccc21,0.9,0.3,-4.7,12.6,69.8*,-4.1
COc1ccc(/C=N/NC(=O)c2cc(C34CC5CC(CC(C5)C3)C4)[nH]n2)cc1O,0.4,0.6,-44.9,58.9*,40.3,2.5
Cc1cc(NC(NC(=O)c2ccco2)(C(F)(F)F)C(F)(F)F)no1,0.9,0.9,36.7,10.6,11.1,4.9
CCc1n[nH]c2c1/C(=N\O)CC(c1ccccc1)C2 (stereo unspecified),0,0,-4.6,97.5*,95.7*,2.8
Cc1ccccc1OCCCCn1cnc2ccccc21,0.7,0.4,95.2*,34.6,60.8*,-6.8
CCS(=O)(=O)N1CCN(C(=O)c2ccc(-c3ccccc3)cc2)CC1,1.1,1.1,10.8,-9.3,-14.5,-4.5
CCS(=O)(=O)c1ccc(-c2csc(-c3ccccc3)n2)c(Cl)c1Cl,0.9,0.8,73.7,14.1,16.4,-5.5
CCn1ncc(/C=N/N=C2\CCC3C4CCc5cc(O)ccc5C4CCC23C)c1C (stereo unspecified),0.2,0.5,8.0,80.5*,47.9,-1.8
COc1ccc(CCC(=O)N2c3ccccc3CC2C)cc1 (stereo unspecified),0.4,0,-6.2,56.8*,96.3*,6.9
CC(=O)Nc1cccc(NS(=O)(=O)c2cccc3nsnc23)c1,0.6,0.4,1.6,37.1,57.4*,-5.4
